Test results: PubChem BioAssay (EPA / NIEHS)
Calls of active or inactive are those of the source. How the source made its calls: active means hit-call score of the fitted dose curve at least 0.9, where 1 is the maximum; inactive means score below 0.9.

How the values were obtained:
[1] = CEETOX_H295R_PROG: CeeTox H295R High-throughput Steroidogenesis Assay for Progesterone (PROG) (AID 2283442); settings: actives raise or lower the signal;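 on AC50: human H295R adrenal cells primed with 10 µM forskolin before dosing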
Outline: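 H295R adrenal cells prestimulated 48 h with 10 uM forskolin, then exposed 48 h to test chemical in 0.1% DMSO. Progesterone in medium quantified by HPLC-MS/MS after MTBE extraction; viability checked by MTT in same wells.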

[2] = read-out: Tumor necrosis factor receptor superfamily member 6 (Homo sapiens) (UniProt P25445); experiment: LTEA_HepaRG_FAS: Life Technologies and Expression Analysis (LTEA) Assay for Fas cell surface death receptor (FAS) using HepaRG (AID 2283447); settings: mRNA level, 48 h; actives raise or lower the signal
Outline: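 Differentiated HepaRG cells in serum-free induction medium were exposed 48 h to 8 half-log concentrations up to 100 uM in 0.5% DMSO, in duplicate. FAS mRNA was measured by qRT-PCR normalised to ACTB, GAPDH and POLR2A; bidirectional fit versus DMSO.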

[3] = read-out: Fatty acid synthase (Homo sapiens) (UniProt P49327); experiment: LTEA_HepaRG_FASN: Life Technologies and Expression Analysis (LTEA) Assay for Fatty Acid Synthase (FASN) using HepaRG (AID 2283448); settings: mRNA level, 48 h; actives raise or lower the signal
Outline: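 HepaRG, 48 h exposure, 8-pt half-log series top 100 uM, 0.5% DMSO vehicle, duplicates. Readout: FASN transcript by Fluidigm qRT-PCR; housekeeping-normalized; bidirectional curve fit vs DMSO baseline.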

[4] = read-out: Cyclin D2 (CCND2), CCND2 (gene 894); experiment: LTEA_HepaRG_CCND2: Life Technologies and Expression Analysis (LTEA) Assay for Cyclin D2 (CCND2) using HepaRG (AID 2283449); settings: mRNA level, 48 h; actives raise or lower the signal;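 further: CCND2 transcript measured by TaqMan qRT-PCR and normalised to three housekeeping genes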
Outline: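 HepaRG, 48 h dosing, 8-pt half-log curve from 100 uM, 0.5% DMSO; duplicate wells. Readout: CCND2 transcript by microfluidic qRT-PCR, housekeeping-normalised; bidirectional fit vs DMSO baseline.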

[5] = read-out: Cyclin Dependent Kinase Inhibitor 1A (CDKN1A), CDKN1A (gene 1026); experiment: LTEA_HepaRG_CDKN1A: Life Technologies and Expression Analysis (LTEA) Assay for Cyclin Dependent Kinase Inhibitor 1A (CDKN1A) using HepaRG (AID 2283450); settings: mRNA level, 48 h; actives raise or lower the signal
Outline: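 Differentiated HepaRG cells in serum-free induction medium, exposed 48 h in duplicate to eight half-log concentrations up to 100 uM in 0.5% DMSO. mRNA measured by TaqMan qRT-PCR, normalized to ACTB, GAPDH, POLR2A; bidirectional fit versus DMSO.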

[6] = read-out: Cyclin D1 (CCND1), CCND1 (gene 595); experiment: LTEA_HepaRG_CCND1: Life Technologies and Expression Analysis (LTEA) Assay for Cyclin D1 (CCND1) using HepaRG (AID 2283451); settings: mRNA level, 48 h; actives raise or lower the signal;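 on AC50: TaqMan qRT-PCR transcript level normalised to ACTB GAPDH and POLR2A housekeeping genes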
Outline: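 Differentiated HepaRG cells exposed 48 h in serum-free induction medium to eight half-log concentrations from 100 uM top, 0.5% DMSO, duplicates. CCND1 mRNA measured by Fluidigm TaqMan qRT-PCR, normalised to ACTB, GAPDH, POLR2A; bidirectional fit.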

[7] = read-out: catalase (CAT), CAT (gene 847); experiment: LTEA_HepaRG_CAT: Life Technologies and Expression Analysis (LTEA) Assay for catalase (CAT) using HepaRG (AID 2283452); settings: mRNA level, 48 h; actives raise or lower the signal
Outline: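 HepaRG cells in serum-free induction medium, 0.5% DMSO vehicle, exposed 48 h in duplicate over 8 half-log concentrations from 100 uM. CAT mRNA measured by qRT-PCR, normalized to ACTB, GAPDH, POLR2A; bidirectional fit versus DMSO.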

[8] = read-out: CFLAR gene, CFLAR (gene 8837); experiment: LTEA_HepaRG_CFLAR: Life Technologies and Expression Analysis (LTEA) Assay for CFLAR gene using HepaRG (AID 2283455); settings: mRNA level, 48 h; actives raise or lower the signal
Outline: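 qRT-PCR read-out (Fluidigm/TaqMan) of CFLAR mRNA, normalized to three housekeeping genes, in differentiated human HepaRG cells after 48 h chemical exposure; 8-point half-log series from 100 uM in 0.5% DMSO; bidirectional curve fitting versus DMSO.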

[9] = read-out: Forkhead box O1 (FOXO1), FOXO1 (gene 2308); experiment: LTEA_HepaRG_FOXO1: Life Technologies and Expression Analysis (LTEA) Assay for Forkhead box O1 (FOXO1) using HepaRG (AID 2283456); settings: mRNA level, 48 h; actives raise or lower the signal
Outline: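 HepaRG, 48 h exposure, 8-pt half-log series from 100 uM in 0.5% DMSO, duplicates; Fluidigm qRT-PCR mRNA, housekeeping-normalised; bidirectional fit vs DMSO baseline.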

[10] = read-out: growth arrest and DNA damage 45 (GADD45A), GADD45A (gene 1647); experiment: LTEA_HepaRG_GADD45A: Life Technologies and Expression Analysis (LTEA) Assay for growth arrest and DNA damage 45 (GADD45A) using HepaRG (AID 2283458); settings: mRNA level, 48 h; actives raise or lower the signal
Outline: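 HepaRG, 48 h exposure, 8 conc. (top 100 uM, half-log steps), 0.5% DMSO vehicle, duplicates. Read-out: qRT-PCR mRNA level, housekeeping-normalized (ACTB/GAPDH/POLR2A). Curves fit bidirectionally vs DMSO baseline.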

[11] = read-out: Forkhead box O3 (FOXO3), FOXO3 (gene 2309); experiment: LTEA_HepaRG_FOXO3: Life Technologies and Expression Analysis (LTEA) Assay for Forkhead box O3 (FOXO3) using HepaRG (AID 2283459); settings: mRNA level, 48 h; actives raise or lower the signal
Outline: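 qRT-PCR readout of FOXO3 transcript, normalized to three housekeeping genes (ACTB, GAPDH, POLR2A); gain or loss fitted against 0.5% DMSO vehicle. HepaRG cells, 48 h chemical exposure, 8-point half-log series, top 100 uM.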

[12] = read-out: ABC Transporter (ABCB1), ABCB1 (gene 5243); experiment: LTEA_HepaRG_ABCB1: Life Technologies and Expression Analysis (LTEA) Assay for ABC Transporter (ABCB1) using HepaRG (AID 2283460); settings: mRNA level, 48 h; actives raise or lower the signal
Outline: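 HepaRG, 48 h exposure, 8-pt half-log series from 100 uM, 0.5% DMSO vehicle, duplicates. Readout: ABCB1 transcript by Fluidigm TaqMan qRT-PCR, housekeeping-normalized; bidirectional curve fit vs DMSO baseline.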

[13] = read-out: ABC Transporter (ABCC3), ABCC3 (gene 8714); experiment: LTEA_HepaRG_ABCC3: Life Technologies and Expression Analysis (LTEA) Assay for ABC Transporter (ABCC3) using HepaRG (AID 2283462); settings: mRNA level, 48 h; actives raise or lower the signal
Outline: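 Differentiated human HepaRG cells exposed 48 h in serum-free induction medium, 0.5% DMSO vehicle, 8-point half-log series to 100 uM in duplicate. ABCC3 mRNA by qRT-PCR, normalised to ACTB, GAPDH, POLR2A; bidirectional fit vs DMSO.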

[14] = read-out: ABC Transporter (ABCB11), ABCB11 (gene 8647); experiment: LTEA_HepaRG_ABCB11: Life Technologies and Expression Analysis (LTEA) Assay for ABC Transporter (ABCB11) using HepaRG (AID 2283463); settings: mRNA level, 48 h; actives raise or lower the signal
Outline: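 HepaRG, 48 h exposure, 8-pt half-log CRC top 100 uM, 0.5% DMSO vehicle, duplicates. Readout: TaqMan qRT-PCR of ABCB11 mRNA, housekeeping-normalized (ACTB/GAPDH/POLR2A). Bidirectional fit vs DMSO baseline.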

[15] = read-out: ABC Transporter (ABCC2), ABCC2 (gene 1244); experiment: LTEA_HepaRG_ABCC2: Life Technologies and Expression Analysis (LTEA) Assay for ABC Transporter (ABCC2) using HepaRG (AID 2283464); settings: mRNA level, 48 h; actives raise or lower the signal
Outline: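 Differentiated HepaRG cells in serum-free induction medium exposed 48 h to eight half-log concentrations up to 100 uM, 0.5% DMSO, in duplicate. ABCC2 mRNA measured by qRT-PCR (TaqMan, Fluidigm), normalized to ACTB, GAPDH and POLR2A. Fitted in both directions against DMSO.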

[16] = read-out: Broad substrate specificity ATP-binding cassette transporter ABCG2 (Homo sapiens) (UniProt Q9UNQ0); experiment: LTEA_HepaRG_ABCG2: Life Technologies and Expression Analysis (LTEA) Assay for ABC Transporter (ABCG2) using HepaRG (AID 2283465); settings: mRNA level, 48 h; actives raise or lower the signal
Outline: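 HepaRG, 48 h exposure, 8-pt half-log series from 100 uM, 0.5% DMSO vehicle, duplicates. Readout: ABCG2 transcript by qRT-PCR (Fluidigm array), housekeeping-normalized; bidirectional curve fit relative to DMSO baseline.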

[17] = read-out: Cytochrome P450 (CYP1A1), CYP1A1 (gene 1543); experiment: LTEA_HepaRG_CYP1A1: Life Technologies and Expression Analysis (LTEA) Assay for Cytochrome P450 (CYP1A1) using HepaRG (AID 2283454); settings: mRNA level, 48 h; actives raise or lower the signal
Outline: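 Differentiated human HepaRG cells, after 48 h plating, exposed in duplicate for 48 h in serum-free induction medium to 8 half-log concentrations up to 100 uM in 0.5% DMSO. CYP1A1 mRNA by qRT-PCR, normalized to ACTB/GAPDH/POLR2A; bidirectional fit versus DMSO.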

[18] = read-out: growth arrest and DNA damage 45 (GADD45B), GADD45B (gene 4616); experiment: LTEA_HepaRG_GADD45B: Life Technologies and Expression Analysis (LTEA) Assay for growth arrest and DNA damage 45 (GADD45B) using HepaRG (AID 2283461); settings: mRNA level, 48 h; actives raise or lower the signal
Outline: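 Differentiated human HepaRG cells in serum-free induction medium exposed 48 h in duplicate to eight concentrations, top 100 uM, half-log steps, 0.5% DMSO. GADD45B mRNA by TaqMan qRT-PCR, normalized to ACTB, GAPDH, POLR2A; bidirectional fit versus DMSO.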

[19] = read-out: flavin-containing dimethylaniline monooxygenases 3 (FMO3), FMO3 (gene 2328); experiment: LTEA_HepaRG_FMO3: Life Technologies and Expression Analysis (LTEA) Assay for flavin-containing dimethylaniline monooxygenases 3 (FMO3) using HepaRG (AID 2283453); settings: mRNA level, 48 h; actives raise or lower the signal
Outline: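 Eight-point concentration-response in serum-free HepaRG cultures (top 100 uM, 0.5% DMSO, 48 h). Read-out: FMO3 mRNA level normalized to three endogenous control genes, fitted bidirectionally versus vehicle.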

Measured: AC50

Fatty acid synthase (Homo sapiens), sequence (P49327 whole entry, looked up): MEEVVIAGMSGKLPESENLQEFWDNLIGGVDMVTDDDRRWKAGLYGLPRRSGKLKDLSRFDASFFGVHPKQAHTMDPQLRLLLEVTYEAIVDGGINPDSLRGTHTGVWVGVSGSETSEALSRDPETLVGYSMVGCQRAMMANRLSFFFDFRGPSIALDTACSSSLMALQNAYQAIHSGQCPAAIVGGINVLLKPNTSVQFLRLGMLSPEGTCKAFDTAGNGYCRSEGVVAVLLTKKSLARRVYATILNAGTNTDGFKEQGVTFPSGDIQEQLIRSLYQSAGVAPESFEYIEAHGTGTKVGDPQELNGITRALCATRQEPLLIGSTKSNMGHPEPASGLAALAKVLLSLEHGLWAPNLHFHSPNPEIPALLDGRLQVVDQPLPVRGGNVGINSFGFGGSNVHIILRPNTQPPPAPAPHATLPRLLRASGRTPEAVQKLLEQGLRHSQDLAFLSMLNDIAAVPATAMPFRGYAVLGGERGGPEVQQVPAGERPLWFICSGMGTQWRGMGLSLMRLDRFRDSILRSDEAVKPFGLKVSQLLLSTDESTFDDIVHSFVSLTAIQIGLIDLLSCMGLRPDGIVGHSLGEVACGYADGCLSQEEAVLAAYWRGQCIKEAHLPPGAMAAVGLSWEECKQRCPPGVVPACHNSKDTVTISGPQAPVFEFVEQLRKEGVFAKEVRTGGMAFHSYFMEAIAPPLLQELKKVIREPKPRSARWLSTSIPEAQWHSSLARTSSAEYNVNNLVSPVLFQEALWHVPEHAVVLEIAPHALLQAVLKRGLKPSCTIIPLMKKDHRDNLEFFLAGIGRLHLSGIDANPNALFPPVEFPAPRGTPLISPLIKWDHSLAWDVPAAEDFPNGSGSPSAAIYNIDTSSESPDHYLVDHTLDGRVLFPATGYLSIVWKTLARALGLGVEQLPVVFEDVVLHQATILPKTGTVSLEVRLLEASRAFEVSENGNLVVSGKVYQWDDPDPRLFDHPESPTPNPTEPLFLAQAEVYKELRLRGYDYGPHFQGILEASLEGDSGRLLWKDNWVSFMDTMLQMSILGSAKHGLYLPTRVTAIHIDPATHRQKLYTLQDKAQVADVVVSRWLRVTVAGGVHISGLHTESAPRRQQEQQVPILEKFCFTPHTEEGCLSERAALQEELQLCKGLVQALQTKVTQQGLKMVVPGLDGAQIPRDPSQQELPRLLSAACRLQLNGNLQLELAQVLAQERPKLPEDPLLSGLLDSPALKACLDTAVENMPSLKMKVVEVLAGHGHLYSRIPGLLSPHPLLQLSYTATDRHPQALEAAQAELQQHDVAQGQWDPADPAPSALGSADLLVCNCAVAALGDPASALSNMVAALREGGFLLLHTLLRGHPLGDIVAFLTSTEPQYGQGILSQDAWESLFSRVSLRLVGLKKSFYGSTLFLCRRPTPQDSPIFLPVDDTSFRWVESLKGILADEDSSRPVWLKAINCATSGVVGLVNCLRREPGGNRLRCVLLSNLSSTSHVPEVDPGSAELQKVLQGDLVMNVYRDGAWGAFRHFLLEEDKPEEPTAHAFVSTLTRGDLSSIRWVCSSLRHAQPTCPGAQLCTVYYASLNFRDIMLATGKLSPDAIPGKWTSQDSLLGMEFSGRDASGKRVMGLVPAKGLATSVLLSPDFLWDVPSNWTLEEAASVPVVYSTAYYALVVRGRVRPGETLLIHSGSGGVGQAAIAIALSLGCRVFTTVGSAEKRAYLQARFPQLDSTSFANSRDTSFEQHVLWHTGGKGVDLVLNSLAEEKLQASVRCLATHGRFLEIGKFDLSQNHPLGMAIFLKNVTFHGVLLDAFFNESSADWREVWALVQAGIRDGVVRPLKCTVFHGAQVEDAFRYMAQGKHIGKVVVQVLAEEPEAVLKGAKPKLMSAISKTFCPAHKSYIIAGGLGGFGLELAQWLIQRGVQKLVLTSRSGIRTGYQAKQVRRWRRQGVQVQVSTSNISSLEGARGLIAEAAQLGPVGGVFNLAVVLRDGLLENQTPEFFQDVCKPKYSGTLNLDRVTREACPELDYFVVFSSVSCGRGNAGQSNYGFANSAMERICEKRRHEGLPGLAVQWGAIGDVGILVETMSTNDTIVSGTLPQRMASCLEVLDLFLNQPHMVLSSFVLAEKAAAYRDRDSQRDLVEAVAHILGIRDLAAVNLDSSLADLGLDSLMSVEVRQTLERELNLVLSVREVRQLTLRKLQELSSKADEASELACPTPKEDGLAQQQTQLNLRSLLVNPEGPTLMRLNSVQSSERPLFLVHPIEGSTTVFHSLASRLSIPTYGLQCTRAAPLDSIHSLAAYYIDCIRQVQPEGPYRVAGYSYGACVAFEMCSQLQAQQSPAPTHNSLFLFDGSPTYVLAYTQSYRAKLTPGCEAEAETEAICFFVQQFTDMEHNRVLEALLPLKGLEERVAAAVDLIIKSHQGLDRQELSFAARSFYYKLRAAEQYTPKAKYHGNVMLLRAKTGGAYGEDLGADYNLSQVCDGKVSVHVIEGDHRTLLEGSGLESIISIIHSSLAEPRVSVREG
Broad substrate specificity ATP-binding cassette transporter ABCG2 (Homo sapiens), sequence (Q9UNQ0 whole entry, looked up): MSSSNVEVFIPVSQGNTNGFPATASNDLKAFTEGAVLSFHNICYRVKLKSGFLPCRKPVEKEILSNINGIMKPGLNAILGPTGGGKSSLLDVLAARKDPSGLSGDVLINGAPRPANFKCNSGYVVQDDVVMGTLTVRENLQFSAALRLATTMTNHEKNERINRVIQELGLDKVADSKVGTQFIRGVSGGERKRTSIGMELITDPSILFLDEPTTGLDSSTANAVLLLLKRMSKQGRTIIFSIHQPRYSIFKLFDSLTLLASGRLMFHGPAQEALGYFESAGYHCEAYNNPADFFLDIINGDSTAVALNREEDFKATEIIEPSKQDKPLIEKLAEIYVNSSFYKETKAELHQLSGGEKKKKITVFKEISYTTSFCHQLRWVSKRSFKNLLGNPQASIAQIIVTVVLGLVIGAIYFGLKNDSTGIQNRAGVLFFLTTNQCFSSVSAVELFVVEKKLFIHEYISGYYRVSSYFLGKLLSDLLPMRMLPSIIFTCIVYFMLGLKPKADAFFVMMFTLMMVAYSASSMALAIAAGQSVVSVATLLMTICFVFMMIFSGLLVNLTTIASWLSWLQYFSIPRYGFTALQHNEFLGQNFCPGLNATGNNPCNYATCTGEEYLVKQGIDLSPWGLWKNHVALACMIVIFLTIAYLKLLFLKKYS

CC(C)(c1cc(Br)c(O)c(Br)c1)c1cc(Br)c(O)c(Br)c1
active: [1] 4.87 µM | [2] 92.5 µM | [5] 92.3 µM | [6] 47.8 µM | [8] 71.8 µM | [11] 89.2 µM | [14] 9.94 µM
not listed: [17] | [18] | [19]
inactive: all other assays above

Clc1cc(Cl)c2c(c1)N=C1CCCCCN1C2
active: [17] 1.61 µM | [18] 6.31 µM
not listed: [6] | [19]
inactive: all other assays above

O=C1CCC(C2CCCCC2)CC1
not listed: [7] | [17] | [18]
inactive: all other assays above

Cc1occc1C(=O)Nc1ccc(C(=O)N2CCC(F)(F)/C(=C\C(=O)N3CCC(N4CCCCC4)CC3)c3ccccc32)cc1
active: [3] 19.4 µM | [6] 39.9 µM | [7] 31.2 µM | [19] 44 µM | [8] 31.2 µM | [13] 47 µM | [14] 44.5 µM
not listed: [1] | [17] | [18]
inactive: all other assays above
